Source: PubChem BioAssay AID602197 (NMMLSC, 2012)
The list shows a part of the results. The source made the active and inactive calls. Cut-off read from the data, not from the text of the source: active = response above about 24%; inactive = the rest.

assay: V-ATPase regulators in yeast, one dose – S. cerevisiae, pH-sensitive GFP, second cherry-pick, confirmation (AID 602197);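 note: plate controls were vehicle wells for no effect and positive control wells for full effect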; conditions: S. cerevisiae pHLuorin cytosolic pH, V-ATPase proton transport; at 10 µM; hits give high values

response, inactive:
Cc1cc(=O)c2ccc(NC(=O)c3ccccc3)cc2[nH]1 -0.97%
CCCc1cc(=O)[nH]c(SCc2ccc(C#N)cc2)n1 1.04%
Cc1cc(CO)nn1-c1ccc([N+](=O)[O-])cc1 2.63%
COc1ccc(N2CCN(C(=O)/C(C#N)=C/c3ccccc3)CC2)cc1 -3.48%
COc1ccc(CCN2C(=O)N(c3ccc(OC)cc3)C(=O)C2CC(=O)Nc2ccc(OC)cc2)cc1 (stereo not drawn) -1%
CC1=NN(c2ccc(Cl)c(C(=O)O)c2)C(=O)/C1=C/c1ccc(-c2ccccc2[N+](=O)[O-])o1 1.31%
Cc1ccc(C(=O)Nc2nc3ccc(Cl)cc3s2)o1 -0.02%
OCc1nc(CO)n(Cc2ccccc2)n1 -7.16%
CCOC(=O)CNC(=O)CSc1nnc(COc2ccc(Cl)cc2)n1CC -1.08%
Cc1cc(=O)[nH]c(N/N=C/c2c(C)nn(-c3ccccc3Cl)c2Cl)n1 -0.02%
CCOC(=O)COc1cc(O)c2c(=O)cc(-c3ccccc3)oc2c1 -3.04%
CNC(=O)c1csc(Cc2c(Cl)sc3ccc(Cl)cc23)n1 2.33%
COc1cccc(OC)c1C(=O)OCC(=O)/C(C#N)=C(\C)N -0.01%
O=C(NC1CCN(Cc2ccccc2)CC1)c1cc(Br)c(Br)[nH]1 2.14%
N#C/C(C(=O)N1CCOCC1)=C1/SC(Cc2ccc(F)cc2)C(=O)N1c1ccccc1 (stereo not drawn) 5.79%
CCCc1nnc(NC(=O)c2cc(OC)cc(OC)c2)s1 -0.87%
COC(=O)c1cc(Oc2ccc(S(=O)(=O)N3CCOCC3)cc2[N+](=O)[O-])cc(C(=O)OC)c1 0.18%
O=C(COc1cc2oc(=O)c3c(c2cc1Cl)CCC3)NCCCN1CCOCC1 2.9%
O=S(=O)(c1ccc(-c2ccno2)s1)N1CCCCC1 -6.9%
CCC(=O)c1ccc(OCC(=O)Nc2ccc(N3CCCCC3)cc2)cc1 -1.55%

response, active:
O=C1Oc2ccccc2C(=O)/C1=C/c1ccccc1O 91.4%
CC1=NOC(=O)/C1=C\c1ccccc1 30.5%
COc1ccc2nc(N3CCN(C(=O)c4ccc([N+](=O)[O-])o4)CC3)sc2c1 36%
